Measured values reported in PubChem BioAssay (NCATS).
Records with an inconclusive call do not appear. Values without a mark were called inactive. Calls of active or inactive are those of the source. The call rests on the fitted dose curve; in most records, active means well fitted inhibition curve with a large enough effect; inconclusive means small, poorly fitted or top-dose-only effect; inactive means flat fitted curve, though single readings scatter.

tested on: NIH3T3; experiment: Cytotoxic Profiling of Annotated Libraries Using Quantitative High-Throughput Screening (AID 1296008); conditions: Five cell lines viability, CellTiter-Glo ATP luminescence, 48-72 h; max response: stronger effect = lower value; further: nearly all actives have a fitted effect of over 60% in size
Method in brief: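 Compounds were pin-transferred onto cells and incubated 48 or 72 hr at 37 degree Celsius, 95% humidity. CellTiter-Glo was added, plates sat 10 min at room temperature, then ATP-coupled luminescence was imaged as the viability read-out.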
On the % scale 0 is the no-effect control and ±100 the full control effect; potency means the concentration at half of the fitted maximal effect.

| Structure (SMILES) | Potency | max response [%] |
| --- | --- | --- |
| C=C1/C(=C/C=C2\CCC[C@]3(C)[C@@H]([C@H](C)CC[C@@H](O)C(C)(C)O)CC[C@@H]23)C[C@@H](O)C[C@@H]1O | 0.0146 µM (active) |  |
| CN(C)CCn1cc(-c2ccc(F)cc2)c(-n2cccc2)n1 |  | -6.89 |
| C/C=C(\C)C(=O)O[C@H]1C[C@](C)(O)[C@H]2CC=C(C)[C@H]2[C@@H]2OC(=O)[C@H](C)[C@H]21 |  | 0.0048 |
| O=C(NCCN1CCOCC1)c1cc2c(Oc3ccc(NC(=O)C4(C(=O)Nc5ccc(F)cc5)CC4)cc3)ccnc2[nH]1 | 6.51 µM (active) |  |
| Nc1nc(OCc2cc(Br)cs2)c2[nH]cnc2n1 |  | 2.13 |
| C=C1C(=O)O[C@@H]2C[C@H](C)C3=CC(=O)[C@H](O)[C@@]3(C)C[C@H]12 |  | -23.3 |
| COc1c(C(O)CC(C)C)ccc2c1C(=O)OCc1cc(C)cc(O)c1O2 (stereo unspecified) |  | -2.04 |
| COc1ccc([C@H]2OC[C@H]3O[C@@H](O[C@H]4[C@@H]2NC[C@@H]4O)[C@H](O)[C@H]3O)cc1 | 1.14 µM (active) |  |
| NS(=O)(=O)Nc1ncnc(OCCOc2ncc(Br)cn2)c1-c1ccc(Br)cc1 |  | -5.35 |
| NC(=O)C1=CC2C3C=CC2C(OC3=O)O1 (stereo unspecified) |  | 3.24 |
| COc1nc2ccc(Br)cc2cc1[C@@H](c1ccccc1)[C@@](O)(CCN(C)C)c1cccc2ccccc12 | 18.4 µM (active) |  |
